Pf growth 96h: Primary qHTS for delayed death inhibitors of the malarial parasite plastid, 96 hour incubation | P. falciparum luciferase reporter growth, 96 h | Potency, µM (titrated, usually from 28.7 µM), actives largely listed as inhibitors | 6.9% of 320,000 active | AID 504834, 2011; active = well fitted inhibition curve with a large enough effect; inconclusive = small, poorly fitted or top-dose-only effect, or another doubt; inactive = no such curve, though single readings can be large or run the other way
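Compounds incubated with erythrocytes infected by luciferase-expressing P. falciparum (2% hematocrit, 0.05% parasitemia final) for 96 hours, 37 C in 5% CO2. Growth inhibition scored as decreased luciferase luminescence.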
CHX counter: Cycloheximide Counterscreen for Small Molecule Inhibitors of Shiga Toxin | cell reporter, cycloheximide protein synthesis inhibition counterscreen | max response, % | 12% of 300,000 active; in the data active = max response mostly above about 13%, no sharp cut-off; inactive = mostly below about 14%; note: read at 38.3 µM for the half of the compounds with a filed dose
Shiga toxin inh: A qHTS for Small Molecule Inhibitors of Shiga Toxin. Vero cells, Shiga toxin protein synthesis inhibition reporter. 9.2% of 290,000 active. AID 2315, 2010. inhibition, % at 38.7 µM; in the data active = inhibition mostly above about 28%, no sharp cut-off; inactive = mostly below about 43%
Pf growth 48h: Primary qHTS for delayed death inhibitors of the malarial parasite plastid, 48 hour incubation; Potency, µM (top dose mostly 28.7 µM), actives largely listed as inhibitors; 5.9% of 310,000 active; P. falciparum luciferase growth in erythrocytes, 48 h; AID 504832, 2011; active = well fitted inhibition curve with a large enough effect; inconclusive = small, poorly fitted or top-dose-only effect, or another doubt; inactive = no such curve, though single readings can be large or run the other way
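Luciferase-expressing P. falciparum in infected erythrocytes (2% hematocrit, 0.1% parasitemia final) in RPMI 1640/0.5% Albumax were exposed to compound for 48 hours at 37 C, 5% CO2; growth read as luminescence.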
NS1 inh: qHTS Assay for Inhibitors of Influenza NS1 Protein Function | Potency, µM (highest dose often 46.1 µM) | AID 2326, 2010 | 0.4% of 270,000 active; note: actives are rising curves; nearly all actives have a fitted effect of over 50% in size
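Compounds were scored for reversing the slow growth caused by influenza A NS1 in S. cerevisiae, measured by optical density at 600 nm. Assay medium contained 2% galactose at pH 6.0; NS1-free yeast of the same strain were the positive control.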
SARS PLP yeast: qHTS of Yeast-based Assay for SARS-CoV PLP; Potency, µM (highest dose often 32.9 µM), usual class: activators; S. cerevisiae expressing SARS-CoV PLpro, growth rescue; AID 485353, 2010; 0.19% of 330,000 active; note: nearly all actives have a fitted effect of over 55% in size
Large screens that a line does not name were inactive. An excerpt weighted towards active compounds, which were near 21% of everything screened. Unless noted, calls come from the whole dose curve.

O=[N+]([O-])c1ccc2nc(N3CCCC3)sc2c1	CHX counter 29, Shiga toxin inh 68
Cc1cc(C)n2nc(SCC(=O)c3ccccc3)nc2n1	CHX counter 14
CC(C)OC(=O)C1Cc2ccccc2CN1S(=O)(=O)c1cccs1 (stereo unspecified)	Pf growth 96h inconclusive, Pf growth 48h inconclusive
Cc1cc(C)c(S(=O)(=O)N/N=C/c2ccc([N+](=O)[O-])o2)c(C)c1	none
CCOC(=O)c1cc(C#N)c(C)nc1N(CC)CC	none
COc1ccc(-n2nc(C(=O)NCC(=O)NCCN(C)C)c3ccccc3c2=O)cc1	none (no result: Pf growth 48h)
COc1ccc(C2c3c(oc4ccccc4c3=O)C(=O)N2CCCN2CCOCC2)cc1 (stereo unspecified)	none (no result: Pf growth 96h, CHX counter, Shiga toxin inh, Pf growth 48h, SARS PLP yeast)
COc1ccccc1N1CCN(C2CCCN(Cc3cc(F)cc(F)c3)C2)CC1 (stereo unspecified)	Pf growth 96h inconclusive, Pf growth 48h inconclusive
Cc1ccc2cc(CNC(C)(C)C)c(=O)[nH]c2c1	CHX counter 18 (no result: Pf growth 96h)
COCCn1c(C)cc(C(=O)CSc2ccc3ccccc3n2)c1C	CHX counter 39, Shiga toxin inh 50 (no result: Pf growth 96h)
Cn1nnnc1SCC(=O)Nc1nc2c(F)c(F)c(F)cc2s1	none (no result: Pf growth 96h, CHX counter, Shiga toxin inh, Pf growth 48h, NS1 inh)
Cc1cccc(C(=O)NC(=S)Nc2cccc3nc(C)ccc23)c1	Pf growth 48h inconclusive
c1ccc(Oc2ncnc3oc(-c4ccccc4)cc23)cc1	none
Cc1nnc2c(NCCc3ccccc3)nc3ccccc3n12	Pf growth 96h inconclusive
CCC(CC)NC(=O)CN1CCN(S(=O)(=O)c2ccc(Br)s2)CC1	Pf growth 48h inconclusive (no result: CHX counter, Shiga toxin inh, NS1 inh)
Cc1ccc(C(=O)Cn2c(NCCO)nc3ccccc32)cc1	Pf growth 96h inconclusive, SARS PLP yeast inconclusive
Cc1ccccc1Nc1nnc(SCC(=O)NCc2ccco2)s1	none
CCOC(=O)c1cnc2c(OC)cccc2c1N1CCN(c2ccccc2OC)CC1	Pf growth 48h 7.4µM
CN(C)S(=O)(=O)N1CCc2ccc(NC(=O)c3ccccc3Cl)cc2C1	Pf growth 96h 5.9µM, CHX counter 11
O=c1c2[nH]c3ccc(F)cc3c2ncn1CCCN1CCOCC1	Pf growth 96h inconclusive
CC(=O)c1sc(Nc2cccc(C)c2)nc1C	CHX counter 46, Shiga toxin inh 91
FC(F)(F)c1cccc(Cc2noc(CN3CCCC(OCc4ccccn4)C3)n2)c1 (stereo unspecified)	Pf growth 96h 14.7µM
CCN(CC)C(=O)c1ccc(COc2ccccc2Cl)cc1	Shiga toxin inh 48.1 (no result: Pf growth 48h)
C#CCOCCOCCOCCNc1nc(N2CCN(C(=O)CCCCCCCCCCNC(=O)Cn3cc(C[C@@H](C)O)nn3)CC2)nc(N2CCN(C(=O)CCCCCCCCCCNC(=O)[C@H](CO)n3cc(CCCSC)nn3)CC2)n1	Pf growth 96h 0.15µM, Pf growth 48h 0.15µM (no result: CHX counter, Shiga toxin inh, NS1 inh)
CCCn1c(NC(=O)C2COc3ccccc3O2)nc2ccccc21 (stereo unspecified)	Pf growth 96h inconclusive, Pf growth 48h 9.3µM
CCC(C)(C)NC(=O)C(c1ccncc1)N(Cc1ccc(C)cc1)C(=O)c1csnn1 (stereo unspecified)	Pf growth 96h 4.7µM
COc1cccc(NC(=O)c2nn(C)c(C(=O)Nc3cccc(OC)c3)c2[N+](=O)[O-])c1	Pf growth 96h 6.6µM
c1ccc(OCc2nc(-c3cccs3)no2)cc1	CHX counter 45.1, Shiga toxin inh 76.0 (no result: Pf growth 48h)
CN(Cc1ccncn1)C(=O)C1CCC(=O)N(Cc2cccc(C(F)(F)F)c2)C1 (stereo unspecified)	none
O=C1NC(=Nc2ccc(F)cc2)SC1Cc1ccc(F)cc1 (stereo unspecified)	Pf growth 96h 8.28µM, Pf growth 48h 9.28µM
CCOC(=O)C1=C(c2ccccc2)Nc2ncnn2C1c1ccc(OC)c(OC)c1OC (stereo unspecified)	Pf growth 96h inconclusive
O=C(NCc1ccc(-c2nc3ccccc3s2)cc1)c1ccco1	CHX counter 34, Shiga toxin inh 71, Pf growth 48h inconclusive
Cc1cc(C(=O)CN2C(=O)C(=O)N(Cc3ccccc3)C2=O)c(C)n1-c1ccc2c(c1)OCCO2	Pf growth 48h inconclusive (no result: NS1 inh)
O=C(O)c1ccc2c(c1)C(=O)N(c1cccc(C(=O)/C=C/c3ccccc3)c1)C2=O	CHX counter 28.4, Shiga toxin inh 52.5
N/C(CN1CCCC1=O)=N\OC(=O)c1ccc(Cl)cc1	Pf growth 96h 12µM, CHX counter 15
CC(=O)NCCc1cc2ccc(C)c(C)c2[nH]c1=O	none
CCCCOc1ccc(C2CCC(C(C)=O)C(C)C2)cc1 (stereo unspecified)	CHX counter 51, Shiga toxin inh 62
CCn1c(=O)c2sccc2n2c(CCCC(=O)NCCc3ccc(S(N)(=O)=O)cc3)nnc12	Pf growth 96h inconclusive
CC(=O)N1CCN(S(=O)(=O)c2cccc(C(=O)N(Cc3ccccc3)c3ccc(C)cc3)c2)CC1	Pf growth 96h inconclusive, Pf growth 48h 5.9µM (no result: CHX counter, Shiga toxin inh, NS1 inh)
Cc1ccc(OCC(=O)O/N=C(\N)c2ccccn2)cc1	CHX counter 50, Shiga toxin inh 80
Cc1ccc(NC(=O)c2ccc3nsnc3c2)c(Cl)c1	Pf growth 96h inconclusive, CHX counter 58, Shiga toxin inh 105
COc1ccc(CC(=O)Nc2ccc(S(=O)(=O)N3CCCC3)cc2)c(OC)c1	Pf growth 96h inconclusive, Pf growth 48h inconclusive (no result: CHX counter, Shiga toxin inh, NS1 inh)
Cn1nnnc1Sc1ncnc2scc(-c3cccc(F)c3)c12	Pf growth 96h inconclusive, Pf growth 48h 4.7µM (no result: CHX counter, Shiga toxin inh, NS1 inh)
CN1C(C(=O)NCc2ccco2)CC2Cn3c(nc4cc(Cl)c(Cl)cc43)C21 (stereo unspecified)	CHX counter 13

Assay outcomes from PubChem BioAssay.
